Screening results from PubChem BioAssay.
TEAD-YAP block: TEAD-YAP interaction inhibition. inhibition, % at 9.12 µM. HEK-TIYL cells, TEAD-Gal4/YAP UAS-luciferase luminescence. actives 1.4% (n = 640,000). AID 1259422; in the data active means inhibition above about 32%;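 further: 0% = median of test compound wells and 100% = reference inhibitor wells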
MITF primary: inhibitors of human MITF; actives 0.91% (n = 650,000); O75030; inhibition, % at 2.6 µM; AlphaScreen MITF homodimerization, bead proximity signal; AID 1259374; in the data active means inhibition above about 50%;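 further: 0% = vehicle wells with protein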
GPR151 activ: activators of human GPR151. Q8TDV0. PathHunter beta-arrestin GPR151 cells, luminescence. activation, % at 11.2 µM. actives 1% (n = 650,000); in the data active means activation above about 4.9%;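 further: 0% = median of compound wells and 100% = cells with positive control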
FBW7 act: human FBW7 E3 ligase activation, primary screen | normalized activity (activation), % at 26.1 µM | AlphaScreen FBW7–phospho-cyclin E peptide binding, activator screen | Q969H0 | actives 0.13% (n = 650,000) | AID 1259310; in the data active means normalized activity above about 1.9%;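 further: purified mutant Fbw7 with reduced substrate affinity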
Target sequence (Q969H0 whole entry, looked up): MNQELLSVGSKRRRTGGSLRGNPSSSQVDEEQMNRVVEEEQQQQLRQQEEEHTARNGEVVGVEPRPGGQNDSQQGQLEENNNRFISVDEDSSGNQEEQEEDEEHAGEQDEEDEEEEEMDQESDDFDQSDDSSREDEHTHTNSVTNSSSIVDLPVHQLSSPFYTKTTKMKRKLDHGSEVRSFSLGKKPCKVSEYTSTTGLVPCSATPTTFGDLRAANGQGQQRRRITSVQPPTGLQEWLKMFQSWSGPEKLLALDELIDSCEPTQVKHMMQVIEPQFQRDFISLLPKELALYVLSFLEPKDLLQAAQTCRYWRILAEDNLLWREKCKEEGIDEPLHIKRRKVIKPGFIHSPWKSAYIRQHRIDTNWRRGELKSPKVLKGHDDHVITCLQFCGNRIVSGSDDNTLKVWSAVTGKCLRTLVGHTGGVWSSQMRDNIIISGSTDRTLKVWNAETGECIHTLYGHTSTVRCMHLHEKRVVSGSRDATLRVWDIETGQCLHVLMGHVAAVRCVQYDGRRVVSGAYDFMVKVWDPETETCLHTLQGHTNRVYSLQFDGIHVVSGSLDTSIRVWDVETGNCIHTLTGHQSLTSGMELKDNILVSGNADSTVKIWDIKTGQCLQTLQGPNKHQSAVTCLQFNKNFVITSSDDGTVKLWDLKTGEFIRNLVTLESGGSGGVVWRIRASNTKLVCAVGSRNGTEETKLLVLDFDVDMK
GPR151 confirm: confirmation of human GPR151 activators; AID 1508609; 6,700 tested, under 10 active; GPR151 PathHunter beta-arrestin cells, luminescence, 90 min; % of EA-reagent control over plate median; shares compounds with GPR151 activ; activation, % at 11.2 µM;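 active means mean percent activation across replicates above the confirmation screen cutoff of 4.91%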
GPR119 ag: counter-screen for GPR151 activators: effect on human GPR119; shares compounds with GPR151 activ; actives 0.3% (n = 6,700); AID 1508611; activation, % at 11.2 µM; GPR119 PathHunter beta-arrestin cells, luminescence, 90 min; 0 = compound-well median, 100 = enzyme-acceptor control;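 active means mean percent activation in the counterscreen above 29.09%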;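 further: counterscreen on off-target GPR119 to flag nonselective hits from the GPR151 activator screen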
* = called active by the depositor; / = no result given. Most compounds without a hit are left out; they make up all but 3.4% or so of the library.

SMILES | TEAD-YAP block | MITF primary | GPR151 activ | FBW7 act | GPR151 confirm | GPR119 ag
O=C(O)C1CSC(c2ccccc2F)N1 (stereo unspecified) | -5.7 | 0.2 | 5.3* | -0.1 | 0.2 | -8.9
CCOC(=O)c1c(-c2ccc(OC)cc2)csc1/N=C/C1C(=O)CC(C)(C)CC1=O | -0.9 | 17.8 | -0.9 | 0.1 | / | /
Cc1ccc(-c2cc(C(=O)Nc3cccnc3)c3cc(Br)ccc3n2)o1 | -2.2 | -5.2 | 6.5* | -0.1 | -0.9 | -11.2
CCOC(=O)N1CCN(C(=O)Cn2nnnc2CN(C)C(C)C)CC1 | 6.3 | -5.8 | 5.2* | -0.1 | -1.0 | -4.6
COc1ccc(S(=O)(=O)Nc2ccc(Cl)cc2)cc1I | 8.7 | 2.2 | 18.8* | 0.1 | 0.1 | 5.9
COc1ccc(-c2ccc(=O)n(C3CCN(C(=O)C4CCCC(OC)C4)CC3)n2)cc1F (stereo unspecified) | -40.4 | -6.6 | 0.0 | -0.1 | / | /
Cc1[nH]c2ccccc2c1/C=N/NC(=O)c1cccnc1 | -13.1 | 1.4 | 5.2* | 0.0 | -0.7 | 7.2
CC(=O)c1cc2c(cc1NC(=O)c1cccc(Br)c1)OCCO2 | 12.5 | 17.7 | 5.6* | 0.1 | -0.1 | -1.9
CCOC(=O)c1cnc2cc(C(F)(F)F)ccc2c1Nc1cc(OC)ccc1OC | 5.9 | -0.1 | 4.9* | 0.0 | -0.7 | 9.3
O=C(N=Nc1c(O)[nH]c2ccc(Br)cc12)c1ccc[n+]([O-])c1 | 5.1 | 6.7 | 0.2 | 0.0 | / | /
O=C(COC(=O)CCS(=O)(=O)c1ccccc1Cl)NC(=O)NCc1ccco1 | 2.5 | -2.1 | 6.4* | -0.1 | 2.4 | -0.4
CC(C)C(=O)Nc1ccc(NC(=O)c2ccccc2Cl)nc1 | -38.6 | 2.3 | 6.9* | 0.0 | 1.0 | 9.1
O=C1/C(=C/c2ccc(-c3ccccc3[N+](=O)[O-])o2)NC(=S)N1c1ccccc1 | -3.9 | 7.2 | 0.8 | -0.1 | / | /
COc1cc(-c2nc(C(N)=O)c3[nH]c(=O)n(-c4ccc(C)cc4)c3n2)cc(OC)c1OC | 6.3 | -11.3 | 0.5 | -0.1 | / | /
COc1cc(NC(=O)CSCc2ccc([N+](=O)[O-])cc2)c(C(=O)O)cc1OC | 4.0 | 10.4 | -1.2 | 0.4 | / | /
CC1=C(C(=O)NC2CCCC2)C2(CCCCCC2)OC1=O | -1.5 | 17.8 | -0.2 | 0.1 | / | /
O=C(CN1C(=O)[C@H]2CCCN2C(=O)c2ccccc21)Nc1cccc2ccccc12 | -1.6 | -12.1 | 6.8* | -0.2 | 0.5 | 0.7
O=C(NC1CCCCC1)c1nn2c(C(F)(F)F)cc(-c3ccccc3)nc2c1Br | 1.1 | -0.1 | 5.0* | -0.1 | 0.3 | 0.9
CCN(CC)C(=O)C1CCCN(c2nc(NCCc3ccc(OC)cc3)c3ncn(Cc4ccc(C(F)(F)F)cc4)c3n2)C1 (stereo unspecified) | -9.4 | -4.5 | 6.8* | 0.2 | -0.3 | 0.9
O=[N+]([O-])c1ccc2ncnc(N3CCN(Cc4ccc5c(c4)OCO5)CC3)c2c1 | 34.9* | 4.2 | 12.3* | -0.5 | 1.2 | 3.5
O=C(N/N=C/c1cc([N+](=O)[O-])ccc1Cl)c1cc2ccccc2o1 | 5.5 | -4.3 | 2.8 | 0.1 | / | /
COc1cc(S(=O)(=O)NCc2cccnc2)ccc1Cl | 8.5 | 0.9 | -0.6 | -0.1 | / | /
O=C(Nc1ccc(-c2cn3c4c(nnc3n2)CCCC4)cc1)c1cccnc1 | -1.7 | -9.2 | -0.2 | 0.0 | / | /
CN1C(=O)NC(c2ccccc2Cl)C2=C1CC(C)(C)CC2=O (stereo unspecified) | 3.6 | -3.1 | 5.7* | -0.1 | 0.8 | -3.4
COc1ccc(CCc2nnc(CCC(=O)NCc3ccccc3F)o2)cc1 | -46.9 | -25.9 | 0.0 | 0.2 | / | /
SMILES | TEAD-YAP block | MITF primary | GPR151 activ | FBW7 act | GPR151 confirm | GPR119 ag
COCCn1c(SCC#N)nnc1-c1ccc(O)cc1 | 6.4 | 9.4 | -0.3 | 0.3 | / | /
O=C(NCc1ccccc1Cl)c1cccc(-n2c(=S)[nH]c3cc(Cl)ccc3c2=O)c1 | 2.4 | 1.3 | -0.3 | 0.0 | / | /
Cc1csc(-c2ccc(C(=O)N(C)CCN(C)C)c(N(C)C)n2)c1 | -10.9 | -6.2 | -0.5 | 0.0 | / | /
CCOc1ccc(-c2cnc(N)n2C)cc1 | -4.3 | 11.1 | 5.4* | -0.4 | 1.2 | 7.0
CCCCCCCCCCCCCC/C(C(=O)O)=C(\C)C(=O)O | 6.1 | 14.6 | 9.5* | 0.0 | 2.2 | -3.5
O=C(Nc1ccccn1)c1ccccc1Cl | -21.1 | -2.0 | 6.0* | -0.1 | -1.4 | -17.1
c1ccc(N2CCN(Cc3nnnn3Cc3cccs3)CC2)cc1 | -2.4 | -0.8 | 0.7 | 0.1 | / | /
CCOC(=O)c1cnc2ccc(OC)cc2c1Nc1ccccc1C(=O)O | -1.4 | -8.7 | 5.6* | -0.1 | -0.4 | -3.7
CC(C)(COC(=O)c1cccc2ccccc12)N=C1NS(=O)(=O)c2ccccc21 | -1.2 | -7.8 | 6.1* | -0.2 | 0.8 | 12.5
Cc1ccc(S(=O)(=O)n2ccn(C(=O)c3ccccc3Br)c2=O)cc1 | -9.2 | -3.0 | 4.9* | -0.1 | -0.9 | -13.8
CCSC1=C(C#N)C(c2ccc(O)cc2)CC(=O)N1 (stereo unspecified) | -3.9 | -0.6 | 6.2* | 0.0 | 0.0 | 0.6
CC(Oc1ccccc1Cl)C(=O)NCCn1cnc(-c2ccccc2)cc1=O (stereo unspecified) | -3.7 | 0.2 | -0.6 | 0.3 | / | /
CC(C)NC(=O)c1ccc2c(=O)n(Cc3ccc(Cl)cc3)c(=S)[nH]c2c1 | -4.8 | 8.1 | 6.1* | 0.2 | -0.3 | 1.7
COc1ccc(C(=O)Nc2ccnn2C2CCN(Cc3cn(C)nc3C)CC2)cc1 | 1.9 | 9.4 | 5.6* | 0.0 | 1.6 | -14.5
O=C(CSc1nc2ccccc2c2nc(CCN3CCCCC3)nn12)c1ccccc1 | -9.3 | 10.7 | 0.6 | 0.5 | / | /
O=C(CCn1c(=O)oc2ccccc21)N1CCc2c(nc(N3CCCC3)[nH]c2=O)C1 | 6.3 | 9.7 | 5.1* | -0.1 | 0.1 | 3.8
COc1ccc(C)cc1NC(=O)C(=O)N1CCN(c2ccccc2)CC1 | 4.7 | 12.0 | -0.9 | 0.2 | / | /
OC(CNC1CCCC1)COc1ccc(OCC(O)CNC2CCCC2)cc1 (stereo unspecified) | 8.5 | 5.1 | 3.0 | -0.1 | / | /
CC(=O)Nc1ccc(-c2nc3cc(C)ccc3o2)cc1 | -46.5 | -2.4 | -1.4 | 0.1 | / | /
c1ccc(-c2cc(N3CCCCC3)nc(-c3ccncc3)n2)nc1 | 10.9 | 3.1 | 9.4* | 0.2 | -1.4 | -6.2
CCCn1ncc(CN2CCN(Cc3ccc(OC)c(C)c3C)C(CCO)C2)c1C (stereo unspecified) | 11.6 | -3.8 | -0.8 | -0.1 | / | /
COc1cccc(OC)c1C(=O)Nc1ccc2c(c1)OCCO2 | -6.9 | 3.5 | 0.5 | 0.3 | / | /
COc1ccc(C2/C(=C(/O)c3ccc(C)cc3)C(=O)C(=O)N2CCCC(=O)O)c(OC)c1 (stereo unspecified) | 7.9 | -9.0 | 7.8* | -0.3 | 1.0 | 9.7
CN(CCc1ccccn1)Cc1ccccc1C(F)(F)F | -2.0 | 34.7 | -1.1 | 0.5 | / | /
CCOc1ccc(-c2csc(/C(C#N)=C/c3ccccc3OCC)n2)cc1 | -6.3 | 7.5 | 6.2* | -0.1 | 4.8 | 13.4
